HEK293 cAMP ctrl = qHTS Assay for Agonists of the Thyroid Stimulating Hormone Receptor: Activators of Intracellular cAMP Concentrations in Parental HEK 293; parental HEK293 CNG cAMP sensor, membrane potential fluorescence; 73,000 tested, 2.5% active; Potency, µM (titrated, usually from 57.1 µM), for the others: top-dose activation, usual class: activators; note: % of control where 0% means no effect; nearly all actives have a fitted effect of over 55% in size
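Counterscreen for endogenous-receptor signalling: CNG-channel HEK 293 cells report cAMP rise by membrane depolarization. After 60 min dye equilibration with 100 uM RO 20-1724, compounds incubated 30 min before bottom-read fluorescence at 590 nm.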
GBA mod = Glucocerebrosidase; Lysosomal acid glucosylceramidase (Homo sapiens), P04062; purified enzyme, resorufin glucoside fluorescence (screen aimed at inhibitors), 20 min; Potency, µM; 48,000 tested, 1.1% active; AID 360, 2006; in the data active = potency below about 15 µM; inconclusive = mostly about 16 µM to 33 µM;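 note: the screen sought inhibitors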
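Normal human glucocerebrosidase (0.2 nM final) was assayed with resorufin β-D-glucopyranoside (30 uM final) in 50mM citric acid/KH2PO4, 10mM sodium taurocholate, 0.01% tween-20, pH 5.9. Compounds were titrated; fluorescence (Ex 548, Em 600) read after 20 min at RT.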
Caspase-1 inhib = qHTS Assay for Allosteric/Competitive Inhibitors of Caspase-1 | Caspase-1 enzyme, Ac-WEHD-AFC fluorogenic rate | P29466 | AID 900, 2007 | Potency, µM (highest dose often 57.5 µM), inactives show at the top dose activity change, negative = inhibition, hits mostly inhibitors | 75,000 tested, 0.03% active;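 note: plate controls were vehicle for no effect and no substrate for full effect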
Caspase-7 inhib = qHTS Assay for Allosteric/Competitive Inhibitors of Caspase-7. P55210. recombinant caspase-7, Ac-DEVD-AFC fluorescence rate. Potency, µM (doses to about 57.5 µM), without a hit: at the top dose activity change, negative = inhibition, usual class: inhibitors. 75,000 tested, 0.02% active. AID 889, 2007; active = well fitted inhibition curve with a large enough effect in the main read-out, with a control signal flat, not every such curve was filed as active; inconclusive = small, poorly fitted or top-dose-only effect, or a change in a side signal; note: % of control where 0% means no effect
PK Bst = Pyruvate Kinase | purified pyruvate kinase, luminescence ATP production; ribose 5-phosphate activator present at AC10 | 51,000 tested, 1.2% active | AID 361, 2006 | Potency, µM; in the data active = potency below about 11 µM; inconclusive = mostly about 12 µM to 25 µM;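 the screen sought inhibitors and activators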;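 note: scaled between full activation by ribose 5 phosphate and full inhibition by luteolin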
TSHR agonist = qHTS Assay for Agonists of the Thyroid Stimulating Hormone Receptor; Thyrotropin receptor (Homo sapiens), P16473; HEK293-CNG-TSHR cells (CNG channel as cAMP sensor), membrane potential dye, cAMP; Potency, µM (highest dose often 57.1 µM), for inactives: at the highest dose activation, most hits filed as activators; 73,000 tested, 0.48% active; active = well fitted activation curve with a large enough effect in the main read-out, with a control signal flat, not every such curve was filed as active; inconclusive = small, poorly fitted or top-dose-only effect, or a change in a side signal; inactive = no such curve, though single readings can be large or run the other way; % of control where 0% means no effect;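 note: the control signal comes from parental cells without the receptor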
Target sequence (P16473 whole entry, looked up): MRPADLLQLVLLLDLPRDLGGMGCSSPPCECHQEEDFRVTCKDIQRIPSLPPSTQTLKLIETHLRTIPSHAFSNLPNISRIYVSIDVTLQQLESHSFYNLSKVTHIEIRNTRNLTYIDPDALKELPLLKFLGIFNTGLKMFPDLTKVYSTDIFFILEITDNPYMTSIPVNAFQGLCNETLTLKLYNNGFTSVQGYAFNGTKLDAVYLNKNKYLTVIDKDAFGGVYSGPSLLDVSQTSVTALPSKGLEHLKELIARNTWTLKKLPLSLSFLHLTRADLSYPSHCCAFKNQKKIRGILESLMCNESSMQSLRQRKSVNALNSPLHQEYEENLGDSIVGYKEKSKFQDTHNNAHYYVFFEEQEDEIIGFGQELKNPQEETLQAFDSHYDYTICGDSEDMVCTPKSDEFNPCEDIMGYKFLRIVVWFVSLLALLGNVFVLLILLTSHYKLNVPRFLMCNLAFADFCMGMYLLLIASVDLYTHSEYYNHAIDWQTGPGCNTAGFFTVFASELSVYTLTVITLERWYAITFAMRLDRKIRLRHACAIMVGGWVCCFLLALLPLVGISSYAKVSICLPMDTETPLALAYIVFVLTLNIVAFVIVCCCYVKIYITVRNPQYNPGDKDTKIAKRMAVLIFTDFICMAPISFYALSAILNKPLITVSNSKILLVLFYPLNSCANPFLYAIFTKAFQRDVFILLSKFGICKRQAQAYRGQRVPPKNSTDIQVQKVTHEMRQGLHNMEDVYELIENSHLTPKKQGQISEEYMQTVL
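HEK 293 cells stably expressing TSHR and a modified CNG channel, with CNG-only parental cells as counterscreen, were preloaded 60 min at room temperature with membrane potential dye containing 100 uM RO 20-1724. Compound exposure was 30 min, and depolarization was read as fluorescence at 590 nm.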
Active calls of the source: *; i = inactive; u = inconclusive; x = no result shown; [ ] = dose if it differs, or a comment. An excerpt weighted towards active compounds, which were near 4% of everything screened. Unless noted, calls come from the whole dose curve; as a rule, active = well fitted curve in the direction sought with a large enough effect; inconclusive = small, poorly fitted or top-dose-only effect, or another doubt; inactive = no such curve, though single readings can be large; an effect the other way counts as inactive or inconclusive. Potency is the fitted concentration of half-maximal effect.

SMILES	HEK293 cAMP ctrl	GBA mod	Caspase-1 inhib	Caspase-7 inhib	PK Bst	TSHR agonist
CCOC(=O)C1=C(C)OC(N)=C(C#N)C1c1ccoc1 (stereo unspecified)	22%	x	-6%	-3%	x	3%
CC(=O)NCCNc1nc(-c2ccccc2C)nc2ccccc12	22%	x	0%	-1%	x	8%
N=C1Sc2ccccc2C2=NCCCN12	3%	x	1%	0%	x	0%
Cc1cc(OCC(=O)Nc2ccc3c(c2)OCCO3)ccc1Cl	0.25µM*	>77	-2%	-2%	>11	u
CCCCn1c(=N)n(CC(=O)C(C)(C)C)c2ccccc21	2%	>77	-1%	1%	>57	12%
c1ccc(Cn2nnnc2C(c2cccs2)N2CCCCCC2)cc1 (stereo unspecified)	25µM*	x	0%	-1%	>57	u
O=C(C1CCN(S(=O)(=O)c2ccc3ccccc3c2)CC1)N1CCN(c2ncccn2)CC1	25µM*	>77	-3%	-5%	i	u
Cc1ccc(C(C(=O)NC2CCCC2)N(Cc2ccc(F)cc2)C(=O)c2csnn2)o1 (stereo unspecified)	16µM*	>77	0%	0%	>57	u
O=C(NCCCNC(=O)c1cccs1)c1cccs1	1%	x	0%	0%	x	4%
CN(C)S(=O)(=O)c1cccc(C(=O)NCc2ccco2)c1	14%	>77	-1%	0%	>57	3%
Cc1ccc(-n2ncc3c(=O)[nH]c(SCC(=O)N4CCN(c5ccccc5)CC4)nc32)cc1	u	>77	1%	2%	>57	u
COc1cc(O)c2c(O)c3c(c4c2c1[C@@]1(C4)C(C)=CCCC1(C)C)[C@H](O)[C@@]1(O)CC(=O)C(C(N)=O)=C(O)[C@]1(O)C3=O	13%[11.4 µM]	x	-10%[11.5 µM]	-25%[11.5 µM]	x	6%[11.4 µM]
CCCC12CN(C(=O)c3ccc(OC)cc3)CC(C)(CN(C(=O)c3ccc(OC)cc3)C1)C2=O	20%	>77	0%	2%	>57	27%
Cc1cc(C)c2nc(-c3ccccn3)cc(C(=O)Nc3cc(C)on3)c2c1	16µM*	>77	-3%	-4%	>57	u
COc1ccc(N2CCN(Cc3nc(N)nc(N4CCCc5ccccc54)n3)CC2)cc1	1%	7.6*	-2%	1%	>57	x
Nc1cc(C(=O)O)c(O)c(S(=O)(=O)O)c1	11%	x	x	u	x	3%
Cc1cc(NC(=O)CCCC(=O)N(CC(=O)NC2CCCCC2)c2ccccc2)no1	u	u	-14%	-12%	x	u
Cc1cc(N2CCN(C(c3ccccc3)c3ccc(Cl)cc3)CC2)n2ncnc2n1 (stereo unspecified)	17%	x	-5%	-5%	x	25µM*
COc1ccccc1N1CCN(Cc2nc(N)nc(Nc3ccccc3)n2)CC1	2%	4.8*	-3%	0%	>57	1%
Cc1cc(/C=N/n2cnnc2)c(C)n1-c1cccc(Cl)c1	-1%	x	-1%	-2%	x	25µM*
O=C(O)c1ccc(/C=N\N=C2c3ccccc3-c3ccccc32)cc1	27%[11.4 µM]	x	-1%[11.5 µM]	-1%[11.5 µM]	x	6%[11.4 µM]
CCCn1c(SCC(=O)N2CCN(c3ccccc3)CC2)nc2ccccc2c1=O	27%	>77	-3%	-6%	>57	5µM*
CN1CCN(c2ccnc(-c3ccoc3)n2)CC1	11%	x	-1%	-5%	x	3%
O=C(NC1CC2CCC(C1)N2C(=O)NC1CCCCC1)NC12CC3CC(CC(C3)C1)C2 (stereo unspecified)	3%	>77	-2%	3%	>57	-5%
CC(C)CNc1nc2ncnc(N)c2[nH]1	-4%[11.4 µM]	x	0%[11.5 µM]	0%[11.5 µM]	x	2%[11.4 µM]
SMILES	HEK293 cAMP ctrl	GBA mod	Caspase-1 inhib	Caspase-7 inhib	PK Bst	TSHR agonist
COc1ccccc1N1CCN(C(=O)CSc2nc(C)c(Cc3ccccc3)c(=O)[nH]2)CC1	25µM*	>77	-5%	-5%	>57	u
COCCn1nnnc1C(CC(C)C)N1CCN(C(=O)c2ccco2)CC1 (stereo unspecified)	20%	>77	-2%	0%	>57	0%
Cc1cc(N2CCOCC2)nc2ccc(Cc3ccc4nc(N5CCOCC5)cc(C)c4c3)cc12	4%[11.4 µM]	x	1%[11.5 µM]	-3%[11.5 µM]	x	4%[11.4 µM]
Nc1nc(CN2CCN(c3cccc(Cl)c3)CC2)nc(N2CCCc3ccccc32)n1	17%	14*	-3%	-10%	>57	x
CCCC(=O)Nc1ccc(-c2nc3cc(C)ccc3o2)cc1	28%	>77	-2%	-2%	5.3*	-8%
C[C@@H](C(=O)NCC1CC1)[C@H]1C[C@]1(C)[C@H](NC(=O)OCc1ccccc1)c1ccccc1	10µM*	x	-2%	1%	x	u
COc1ccccc1Nc1nc(N)nc(CN2CCCCCC2)n1	10%	x	-2%	-3%	>57	4%
CCn1c(SCC(=O)N2CCCc3ccccc32)nc2ccccc2c1=O	10µM*	>77	-4%	-3%	>57	u
Clc1ccc(-c2nnc(-c3ccco3)o2)cc1	20%	x	2%	0%	4*	3%[11.4 µM]
O=C(O)C[C@H](Cc1ccccc1)C(=O)O	2%[11.4 µM]	x	-4%[11.5 µM]	1%[11.5 µM]	x	-1%[11.4 µM]
CCOC(=O)c1c(-c2ccc(C)o2)csc1NC(=O)CSc1nnc(C)s1	32µM*	>77	-6%	-4%	>57	u
C1CCC(Nc2nnnn2C2CCCCC2)CC1	u	x	0%	0%	x	u
Cc1cc(N2CCCCC2)nc(SCc2ccc(C#N)cc2)n1	32µM*	>77	-2%	-1%	>57	u
S=c1nc(-c2ccccc2)n(CCN2CCOCC2)c2c1CCCC2	0%	>77	-2%	1%	>57	2%
O=C(c1cccc(F)c1)N1CCN(c2cccc(C(F)(F)F)c2)CC1	14%	>77	-1%	-2%	>57	24%
c1c2c(cc3sc(N4CCCCC4)nc13)OCO2	14%	>77	-1%	-5%	6.2*	3%
Cc1ccc(S(=O)(=O)N2CCN(CCO)CC2)cc1-c1nnc2c3ccccc3c(C)nn12	8%	>77	-1%	1%	>57	16µM*
Cc1cc(NC(=O)CS(=O)(=O)c2cn(Cc3ccccc3Cl)c3ccccc23)no1	25µM*	x	-3%	-2%	>57	u
COCC(=O)N1CCC2(CC1)CCN(c1ccccn1)CC2	-8%	x	-3%	-2%	x	22%

Bioassay records from PubChem BioAssay.
